These results are taken from PubChem BioAssay.

A number with no mark means an inactive call.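 The calls were made as follows: active = NADPH fluorescence slope more negative than the mean of all samples by about 3 SD, 99.7% confidence; inactive = the rest.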

Sequence of Voltage-gated potassium channel subunit beta-2 (Rattus norvegicus) (P62483 whole entry, looked up): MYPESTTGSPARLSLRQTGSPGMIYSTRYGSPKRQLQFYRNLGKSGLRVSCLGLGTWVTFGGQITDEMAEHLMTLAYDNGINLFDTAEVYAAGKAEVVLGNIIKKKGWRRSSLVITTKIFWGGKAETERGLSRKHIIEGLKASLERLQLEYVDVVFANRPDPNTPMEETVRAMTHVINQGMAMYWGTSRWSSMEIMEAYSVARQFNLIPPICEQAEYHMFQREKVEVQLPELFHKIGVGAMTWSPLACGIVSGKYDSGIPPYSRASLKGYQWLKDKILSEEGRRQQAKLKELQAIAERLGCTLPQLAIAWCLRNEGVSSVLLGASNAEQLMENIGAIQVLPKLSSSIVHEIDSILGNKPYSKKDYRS

This assay concerns the target Voltage-gated potassium channel subunit beta-2 (Rattus norvegicus) (UniProt P62483). Kind of assay: enhancers of rat Kvbeta2 NADPH turnover – biochemical, NADPH fluorescence, primary screen (AID 623).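 Also: fluorescence intensity change per second fitted from 20 to 320 s.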 The following applies: Recombinant KvBeta, NADPH fluorescence decrease slope, 10 min; at 10 µM; stronger effect = lower value.
As for `O=C(Cn1cc(C(=O)c2ccccc2)c2ccccc21)NCc1ccco1`, the NADPH fluorescence slope was -1.5e-05.
The result for `COc1ccc(C2NCc3ccc4c(c3-n3cccc32)OCO4)cc1O` (centres undefined) reads -4.4e-05; that for `Cn1c(C(=O)N2CCC3(CC2)OCCO3)cc2c(=O)n(C)c3ccccc3c21`, -5.9e-06; that for `O=C1C2CCCN2C(c2ccc(Cl)c(Cl)c2)N1c1ccccn1` (centres undefined), -4e-05.
With `CC(=NCc1cccnc1)c1c(O)n(Cc2ccccc2)c(=O)[nH]c1=O`, the NADPH fluorescence slope is 0.000113.
The result for `O=C(c1ccc2nc3ccc(Cl)cc3c(=O)n2c1)N1CCC2(CC1)OCCO2` reads 1.1e-05; that for `COc1ccc(OC)c(C2=NOC(C(=O)N3CCC4(CC3)OCCO4)C2)c1` (centres undefined), -6.7e-06; that for `Cn1c(O)c(C=NCc2ccco2)c(=O)n(C)c1=O`, 3.2e-06.
Regarding `O=c1[nH]c(=O)n(Cc2ccccc2)c(O)c1C=NCCCO`, the NADPH fluorescence slope was -3e-05.
Take `O=C(C1CCCN(S(=O)(=O)c2cccc3nsnc23)C1)N1CCC2(CC1)OCCO2` (centres undefined): the NADPH fluorescence slope is -2.9e-05.
Then `Nc1ccccc1C(=O)OC1CSC1`, with -2.7e-06; and `Cc1cc(N2C(=O)C3CCCN3C2c2cccc(Cl)c2)no1` (centres undefined), with -2.7e-05; and `COC(=O)c1c(C)n(Cc2ccc3c(c2)OCO3)c2ccc(O)cc12`, with -1.6e-05.
On to `NC(=O)CSP(=O)(c1ccccc1)c1ccccc1`, for which the NADPH fluorescence slope is -3.8e-05.
As for `OCC12COC3c4ccccc4C(OC1)N32` (centres undefined), the NADPH fluorescence slope is -4.5e-06.
Then `CCOC(=O)c1cccc([P+](=O)O)c1`, with -3.4e-05; and `COc1ccccc1OCCCn1cc(C(=O)c2ccco2)c2ccccc21`, with -2.9e-06; and `Cc1cc(NC(=O)COC(=O)c2c(C)nn(Cc3ccccc3)c2Cl)no1`, with -0.000127.
The result for `CC(C)OC(=O)c1c(N)n(CC2CCCO2)c2nc3ccccc3nc12` (centres undefined) reads 1.4e-05.
Take `COC(=O)c1ccccc1-n1c(C)nc2ccccc2c1=O`: the NADPH fluorescence slope is 4.4e-06.
Then `CC1CCN2c3nc4ccccn4c(=O)c3CC3(C(=O)N(C)C(=O)N(C)C3=O)C2C1` (centres undefined), with -6.2e-05; and `CCN1CCN(c2ncnc3ccc(Br)cc23)CC1`, with 2.1e-06; and `COCCOC(=O)C1=C(N)Oc2c(c(=O)oc3ccccc23)C1c1ccncc1` (centres undefined), with -1.3e-05.
The result for `CSc1ccc(CNC2CN3CCC2CC3)cc1` (centres undefined) reads -9.5e-05; that for `CCOC(=O)C1CCCCC12C(C#N)=C(N)Oc1n[nH]c(C)c12` (centres undefined), 1.2e-05; that for `CC1(C)CC(=O)C=C(NCCN2CCN(C(=O)Cc3ccc(Cl)cc3)CC2)C1`, -4.2e-05.
Turning to `COc1ccc(CCNC(=O)c2c(N)n(CCN3CCOCC3)c3nc4ccccc4nc23)cc1`, the NADPH fluorescence slope was -7.3e-05.
Turning to `CSc1ccc(C(=O)C(C)(C)N2CCOCC2)cc1`, the NADPH fluorescence slope is -4.3e-05.
The result for `COc1ccccc1N1CCN(Cc2cccc(OC)c2O)CC1` reads -0.000104.
Then `Cc1ccc(S(=O)(=O)Cc2ccc(C(=O)N3CCC4(CC3)OCCO4)o2)cc1`, with -0.000506; and `CCOc1ccc(Br)c(C2(O)CC(C)N(C)CC2C)c1` (centres undefined), with -8.9e-05.
For the molecule `Cc1ccc(CS(=O)(=O)CCC(=O)N2CCC3(CC2)OCCO3)cc1`, the NADPH fluorescence slope is -6.6e-05.
Regarding `NC(=O)OCCSc1nnc(-c2cccc(C(N)=S)c2)o1`, the NADPH fluorescence slope is -9.5e-05.
For the molecule `O=C(O)c1nonc1-c1nonc1C(=O)O`, the NADPH fluorescence slope was -1.4e-05.
